Measured values from PubChem BioAssay (NCI).
This is part of a sample that, as a whole, favours compounds with a hit. Of some 83,000 tested, about 20% had one in any assay.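 How to read the values: 0–100, growth inhibition (40 = 60% inhibited); 0, no net growth; -100 to 0, cell death (-40 = 40% of starting cells died; -100 = all dead).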 The source made the active and inactive calls. The calls were made as follows: active = growth percent below 10; inactive = the rest.

How the values were obtained:
Experiment in all cases: NCI-60 one-dose screen, 48 h (100 = growth as untreated, 0 = no growth, -100 = all killed)
Conditions in all cases: 10 µM unless noted
HCT-15 colon = tested on: HCT-15 colon
HT29 colon = tested on: HT29 colon
SNB-75 CNS = tested on: SNB-75 CNS
SNB-19 CNS = tested on: SNB-19 CNS
U251 CNS = tested on: U251 CNS
PC-3 prostate = tested on: PC-3 prostate
SK-MEL-5 melanoma = tested on: SK-MEL-5 melanoma
UACC-62 melanoma = tested on: UACC-62 melanoma
LOX IMVI melanoma = tested on: LOX IMVI melanoma
SK-MEL-28 melanoma = tested on: SK-MEL-28 melanoma
SK-MEL-2 melanoma = tested on: SK-MEL-2 melanoma
EKVX NSCLC = tested on: EKVX NSCLC
SN12C renal = tested on: SN12C renal
UO-31 renal = tested on: UO-31 renal
TK-10 renal = tested on: TK-10 renal
ACHN renal = tested on: ACHN renal
CAKI-1 renal = tested on: CAKI-1 renal
A498 renal = tested on: A498 renal
CCRF-CEM leukemia = tested on: CCRF-CEM leukemia
MOLT-4 leukemia = tested on: MOLT-4 leukemia

Measured: growth

COc1ccc(-c2nc3sc(-c4ccc(Cl)cc4)cn3n2)cc1
inactive: HCT-15 colon 72% | HT29 colon 17.3% | PC-3 prostate 58.1% | SK-MEL-5 melanoma 72.6% | UACC-62 melanoma 68.6% | LOX IMVI melanoma 54.2% | SK-MEL-28 melanoma 100% | SK-MEL-2 melanoma 106% | EKVX NSCLC 47.5% | CCRF-CEM leukemia 69.5% | MOLT-4 leukemia 82.6%
active: SNB-75 CNS -1.66% | SNB-19 CNS -1.95% | U251 CNS -67.9% | SN12C renal 5.26% | UO-31 renal -7.46% | TK-10 renal -30.8% | ACHN renal -74% | CAKI-1 renal -3.32% | A498 renal -25.3%

CC(=O)CC[C@H]1C(=O)N[C@@H](C(C)C)C(=O)N[C@@H](Cc2cc(O)cc(F)c2)C(=O)N2CCC[C@H](N2)C(=O)O[C@H](/C(C)=C/C=C/C(=O)OC(C)(C)C)C/C=C/C=C/[C@H](O)[C@H](C)[C@H]1O
inactive: HCT-15 colon 26.6% | HT29 colon 29.6% | SNB-75 CNS 54.6% | SNB-19 CNS 70% | U251 CNS 43.3% | PC-3 prostate 48.6% | SK-MEL-5 melanoma 51% | UACC-62 melanoma 52.4% | LOX IMVI melanoma 48.6% | SK-MEL-28 melanoma 59.4% | SK-MEL-2 melanoma 62.3% | EKVX NSCLC 71.3% | SN12C renal 53.7% | UO-31 renal 56.2% | TK-10 renal 62.6% | ACHN renal 62.6% | CAKI-1 renal 57.4% | A498 renal 82.3% | CCRF-CEM leukemia 46.3% | MOLT-4 leukemia 49.5%

N[C@@H](Cc1ccccc1)[C@@H](O)C(=O)NCc1ccc(F)cc1
inactive: HCT-15 colon 103% | HT29 colon 110% | SNB-75 CNS 90.1% | SNB-19 CNS 97.6% | U251 CNS 104% | PC-3 prostate 106% | SK-MEL-5 melanoma 102% | UACC-62 melanoma 94.5% | LOX IMVI melanoma 105% | SK-MEL-28 melanoma 108% | SK-MEL-2 melanoma 117% | EKVX NSCLC 103% | SN12C renal 93.4% | UO-31 renal 90.8% | TK-10 renal 105% | ACHN renal 108% | CAKI-1 renal 91.3% | A498 renal 96.2% | CCRF-CEM leukemia 111% | MOLT-4 leukemia 109%

COc1ccc(C2C(C#N)=C(N)Oc3c2sc2c(C)cccc32)cc1 (stereo not given)
active: HCT-15 colon 9.6% | HT29 colon 6.72% | SNB-75 CNS -4.52% | CAKI-1 renal 3.44% | A498 renal -5.44% | CCRF-CEM leukemia 8%
inactive: SNB-19 CNS 26.3% | U251 CNS 25.4% | PC-3 prostate 11.3% | SK-MEL-5 melanoma 29% | UACC-62 melanoma 19.3% | LOX IMVI melanoma 17.2% | SK-MEL-28 melanoma 57.1% | SK-MEL-2 melanoma 48.2% | EKVX NSCLC 42.3% | SN12C renal 23.9% | UO-31 renal 33.9% | TK-10 renal 63.8% | ACHN renal 28.3% | MOLT-4 leukemia 12.9%

COc1ccc(-n2c(N)c(-c3nc4ccccc4[nH]3)cc(C#N)c2=O)cc1
inactive: HCT-15 colon 89.4% | HT29 colon 90.2% | SNB-75 CNS 60.5% | SNB-19 CNS 78.9% | U251 CNS 103% | PC-3 prostate 85.4% | SK-MEL-5 melanoma 90.9% | UACC-62 melanoma 102% | LOX IMVI melanoma 98.2% | SK-MEL-28 melanoma 100% | SK-MEL-2 melanoma 105% | EKVX NSCLC 79.1% | SN12C renal 85% | UO-31 renal 77.8% | TK-10 renal 103% | ACHN renal 75.9% | CAKI-1 renal 92.3% | A498 renal 64% | CCRF-CEM leukemia 98.3% | MOLT-4 leukemia 99.3%

Nc1ccccc1-c1cc2c(c3c1[nH]c1ccccc13)CCCCC2
inactive: HCT-15 colon 86.9% | HT29 colon 88% | SNB-75 CNS 105% | SNB-19 CNS 104% | U251 CNS 103% | PC-3 prostate 92.1% | SK-MEL-5 melanoma 93.8% | UACC-62 melanoma 95.4% | LOX IMVI melanoma 86.7% | SK-MEL-28 melanoma 107% | SK-MEL-2 melanoma 92.5% | EKVX NSCLC 89.9% | SN12C renal 99.7% | UO-31 renal 96.7% | TK-10 renal 101% | ACHN renal 107% | CAKI-1 renal 114% | A498 renal 119% | CCRF-CEM leukemia 93.1% | MOLT-4 leukemia 90.8%

C[C@H]1[C@H]2[C@H]3CC[C@@H]4[C@@]5(C)CC[C@H](O)C(C)(C)[C@@H]5CC[C@@]4(C)[C@]3(C)CC[C@]23CO[C@]1(C)[C@@H](C(=O)/C=C\c1cccnc1)C3
inactive: HCT-15 colon 38.5% | HT29 colon 99.5% | SNB-75 CNS 72.8% | SNB-19 CNS 71.6% | U251 CNS 58.6% | PC-3 prostate 21.3% | SK-MEL-5 melanoma 37% | UACC-62 melanoma 41.5% | LOX IMVI melanoma 51.5% | SK-MEL-28 melanoma 66.2% | SK-MEL-2 melanoma 87.3% | EKVX NSCLC 101% | SN12C renal 62.7% | UO-31 renal 58.7% | TK-10 renal 31.9% | ACHN renal 41.6% | CAKI-1 renal 55.6% | A498 renal 72.9% | CCRF-CEM leukemia 30.8% | MOLT-4 leukemia 25.2%

COc1cc(-c2nc3sccn3c2-c2ccnc(NCCCNS(=O)(=O)c3ccc(F)cc3)n2)ccc1F
inactive: HCT-15 colon 44.8% | HT29 colon 61% | SNB-75 CNS 59.9% | SNB-19 CNS 96.3% | U251 CNS 91.4% | PC-3 prostate 46.8% | SK-MEL-5 melanoma 40.7% | UACC-62 melanoma 29.7% | LOX IMVI melanoma 48.3% | SK-MEL-28 melanoma 73.9% | SK-MEL-2 melanoma 69.6% | EKVX NSCLC 83.6% | SN12C renal 62.1% | UO-31 renal 48.6% | TK-10 renal 118% | ACHN renal 60.7% | CAKI-1 renal 61.1% | A498 renal 96.7% | CCRF-CEM leukemia 24.7% | MOLT-4 leukemia 47.7%

CCS(=O)(=O)c1ncnc2nc[nH]c12
inactive: HCT-15 colon 101% | HT29 colon 93.2% | SNB-75 CNS 90.9% | SNB-19 CNS 97.9% | U251 CNS 95.6% | PC-3 prostate 76.4% | SK-MEL-5 melanoma 98.7% | UACC-62 melanoma 94.1% | LOX IMVI melanoma 101% | SK-MEL-28 melanoma 107% | SK-MEL-2 melanoma 100% | EKVX NSCLC 99.3% | SN12C renal 94.5% | UO-31 renal 92.6% | TK-10 renal 98.2% | ACHN renal 106% | CAKI-1 renal 99.6% | A498 renal 92.8% | CCRF-CEM leukemia 93.3% | MOLT-4 leukemia 103%

Cc1cc(O)c(C2=NN(c3ccc(S(N)(=O)=O)cc3)C(c3ccccc3O)C2)cc1Cl (stereo not given)
active: HT29 colon -18.4% | U251 CNS 2.38% | PC-3 prostate 9.8% | LOX IMVI melanoma -89.6% | EKVX NSCLC -2.37% | UO-31 renal 9.61% | ACHN renal 7.54% | CAKI-1 renal -13.6% | MOLT-4 leukemia -57.4%
inactive: HCT-15 colon 17.5% | SNB-75 CNS 41.5% | SNB-19 CNS 65.4% | SK-MEL-5 melanoma 36.8% | UACC-62 melanoma 21.3% | SK-MEL-28 melanoma 53.9% | SK-MEL-2 melanoma 17.4% | SN12C renal 15.1% | TK-10 renal 41.5% | A498 renal 20.6% | CCRF-CEM leukemia 12.9%

COc1ccc(-c2nc(NN)c3c(C)nn(-c4ccc(F)cc4)c3n2)cc1
inactive: HCT-15 colon 31.2% | SNB-75 CNS 23.3% | SNB-19 CNS 35.1% | U251 CNS 27.1% | PC-3 prostate 42.3% | SK-MEL-5 melanoma 40.7% | UACC-62 melanoma 36.2% | LOX IMVI melanoma 41.9% | SK-MEL-28 melanoma 61.4% | SK-MEL-2 melanoma 24.1% | EKVX NSCLC 59.4% | SN12C renal 44.5% | UO-31 renal 51.2% | TK-10 renal 77.3% | ACHN renal 40.2% | CAKI-1 renal 36.9% | A498 renal 20.8% | CCRF-CEM leukemia 23.4% | MOLT-4 leukemia 37.5%
active: HT29 colon 7.11%

COc1ccc(/C=N/Nc2cc(=O)[nH]c3ccc(C)cc23)cc1
inactive: HCT-15 colon 87.9% | HT29 colon 94.7% | SNB-75 CNS 108% | SNB-19 CNS 95.2% | U251 CNS 97.1% | PC-3 prostate 79.1% | SK-MEL-5 melanoma 69% | UACC-62 melanoma 89.4% | LOX IMVI melanoma 91.5% | SK-MEL-28 melanoma 101% | SK-MEL-2 melanoma 81.7% | EKVX NSCLC 82% | SN12C renal 88.3% | UO-31 renal 75.7% | TK-10 renal 116% | ACHN renal 92.2% | CAKI-1 renal 93.1% | A498 renal 87.8% | CCRF-CEM leukemia 88% | MOLT-4 leukemia 79%

CCOC(=O)Cn1c(=O)c2c(c3ccccc3n2C)n2nnc(-c3ccccc3)c12
inactive: HCT-15 colon 112% | HT29 colon 100% | SNB-75 CNS 94.2% | SNB-19 CNS 104% | U251 CNS 107% | PC-3 prostate 103% | SK-MEL-5 melanoma 98.4% | UACC-62 melanoma 102% | LOX IMVI melanoma 91.1% | SK-MEL-28 melanoma 107% | SK-MEL-2 melanoma 98.3% | EKVX NSCLC 95.1% | SN12C renal 118% | UO-31 renal 74.9% | TK-10 renal 120% | ACHN renal 97.3% | CAKI-1 renal 96.8% | A498 renal 127% | CCRF-CEM leukemia 282% | MOLT-4 leukemia 92.8%

COc1ccc(C(=O)C[C@]2(O)C(=O)Nc3c(Cl)ccc(Cl)c32)cc1
active: SNB-75 CNS -39.5% | A498 renal -23.6%
inactive: HCT-15 colon 22.6% | HT29 colon 15.9% | SNB-19 CNS 38.9% | U251 CNS 33.9% | PC-3 prostate 34.3% | SK-MEL-5 melanoma 34.6% | UACC-62 melanoma 46.4% | LOX IMVI melanoma 45.9% | SK-MEL-28 melanoma 60.4% | SK-MEL-2 melanoma 37.5% | EKVX NSCLC 51.2% | SN12C renal 39.8% | UO-31 renal 46.8% | TK-10 renal 71.6% | ACHN renal 44.5% | CAKI-1 renal 32.3% | CCRF-CEM leukemia 15.8% | MOLT-4 leukemia 34.1%

O=c1ccc(N=Nc2ccc([N+](=O)[O-])cc2)ccc1O
active: SK-MEL-5 melanoma 9.1% | LOX IMVI melanoma 3.95% | EKVX NSCLC 5.14% | SN12C renal 4.86%
inactive: HCT-15 colon 13.2% | HT29 colon 25.9% | SNB-75 CNS 30.7% | SNB-19 CNS 19% | U251 CNS 17.4% | PC-3 prostate 34.2% | UACC-62 melanoma 15.2% | SK-MEL-28 melanoma 41.1% | SK-MEL-2 melanoma 28.1% | UO-31 renal 17.1% | TK-10 renal 47.9% | ACHN renal 16.5% | CAKI-1 renal 20.2% | A498 renal 103% | CCRF-CEM leukemia 34.5% | MOLT-4 leukemia 18.6%
